PubChem BioAssay AID1508625 (Wald Lab, School of Medicine, Case Western Reserve …, 2021)

Test: small molecules boosting NK-mediated OVCAR3 lysis – imaging, primary NK cells, calcein-AM imaging, primary screen (AID 1508625);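 further: compound given to NK cells 16 h before adding targets at 1.5 to 1 ratio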;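 on z-score: more negative robust z means stronger NK killing of tumor cells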
Conditions: OVCAR3 lysis by primary NK cells, at 5 µM; z-score: measured here: robust Z-score, single-point normalisation

O=C(COc1ccccc1F)N1CCc2ccccc2C1
corrected activity, negative = more killing: -4.1%
z-score: -1.68

CCOc1ccc(-n2c(SCC(=O)Nc3ccc(C)cc3)nc3c([nH]c4ccccc43)c2=O)cc1
corrected activity, negative = more killing: -5.11%
z-score: -1.27

Cc1ccc(C(=O)NC(=Cc2cccnc2)C(=O)Nc2ccc(I)cc2)cc1
corrected activity, negative = more killing: -0.444%
z-score: -0.23

Cc1ccc2oc(-c3ccc(NC(=O)c4cccc(F)c4)c(C)c3)nc2c1
corrected activity, negative = more killing: -9.28%
z-score: -3.29

COc1ccc2c(c1)c(C(C)=O)c(C)n2-c1ccccc1C
corrected activity, negative = more killing: -0.941%
z-score: -0.487

CCOc1ccccc1C(=O)N1CCN(c2ccccc2OCC)CC1
corrected activity, negative = more killing: -2.5%
z-score: -1.03

Cc1cc(Nc2cccc(C(=O)O)c2)n2ncnc2n1
corrected activity, negative = more killing: 1.47%
z-score: 0.457

CCOC(=O)c1ccc(NC(=O)C(=O)N2CCCC2)cc1
corrected activity, negative = more killing: -5.89%
z-score: -2.55

COc1ccccc1N1CCN(C(=O)c2cnn3c(C(F)(F)F)cc(-c4ccc(C)cc4)nc23)CC1
corrected activity, negative = more killing: -4.5%
z-score: -1.43

Cc1cc(Nc2ncnc3sc4c(c23)CCCC4)ccc1Br
corrected activity, negative = more killing: -1.91%
z-score: -1.03

CC1(C)CC(=O)C(CCC(=O)c2ccccc2)C(C)(C)N1 (centres undefined)
corrected activity, negative = more killing: -2.46%
z-score: -0.733

CC(C)=NNC(=O)C(=O)Nc1cccc(Cl)c1
corrected activity, negative = more killing: -3.01%
z-score: -1.56

CCOC(=O)C(C)Sc1nc2c([nH]c3ccccc32)c(=O)n1C (centres undefined)
corrected activity, negative = more killing: -3.61%
z-score: -0.899

O=C(NC(=S)NN1CCOCC1)c1ccc(Br)cc1
corrected activity, negative = more killing: -1.04%
z-score: -0.33

Cc1ccc(C(=O)Oc2cccc(C(=S)N3CCOCC3)c2)cc1
corrected activity, negative = more killing: 1.48%
z-score: 0.458

Cc1cccn2c(=O)c3cc(C(=O)N4CCCCCC4)sc3nc12
corrected activity, negative = more killing: -6.34%
z-score: -1.8

COc1ccc(-n2c(=S)[nH]c3cc(C(=O)Nc4cc(C(N)=O)ccc4OC)ccc3c2=O)c(OC)c1
corrected activity, negative = more killing: -3.49%
z-score: -1.11

c1ccc2nn(C34CC5CC(CC(C5)C3)C4)nc2c1
corrected activity, negative = more killing: -1.32%
z-score: -0.685

COc1ccc(-n2c(=S)[nH]c3cc(C(=O)O)ccc3c2=O)cc1
corrected activity, negative = more killing: -5.11%
z-score: -1.63

CC(Oc1cccc(Cl)c1)C(=O)NC1CC(C)(C)NC(C)(C)C1 (centres undefined)
corrected activity, negative = more killing: 0.623%
z-score: 0.347

COc1ccc2c(c1OC)C(=O)OC2CC(=O)c1ccc(C)cc1 (centres undefined)
corrected activity, negative = more killing: -8.12%
z-score: -1.71

Cc1cc(Br)c(O)c(C=NCCNC(=O)c2nonc2N)c1
corrected activity, negative = more killing: 0.42%
z-score: 0.173
